Measurements reported in PubChem BioAssay AID651650 (Sanford-Burnham Center for Chemical Genomics, 2012).

Target: Neuropilin-1 (Homo sapiens) (UniProt O14786)
Test: NRP-1 b1b2 CendR peptide binding inhibitors, dose response, biochemical, FP and AlphaScreen panel (AID 651650)
Conditions: NRP-1 b1b2 / RPARPAR peptide binding, FP or AlphaScreen; run 1, at 100 µM (top of the series)

Sequence of Neuropilin-1 (Homo sapiens) (O14786 whole entry, looked up): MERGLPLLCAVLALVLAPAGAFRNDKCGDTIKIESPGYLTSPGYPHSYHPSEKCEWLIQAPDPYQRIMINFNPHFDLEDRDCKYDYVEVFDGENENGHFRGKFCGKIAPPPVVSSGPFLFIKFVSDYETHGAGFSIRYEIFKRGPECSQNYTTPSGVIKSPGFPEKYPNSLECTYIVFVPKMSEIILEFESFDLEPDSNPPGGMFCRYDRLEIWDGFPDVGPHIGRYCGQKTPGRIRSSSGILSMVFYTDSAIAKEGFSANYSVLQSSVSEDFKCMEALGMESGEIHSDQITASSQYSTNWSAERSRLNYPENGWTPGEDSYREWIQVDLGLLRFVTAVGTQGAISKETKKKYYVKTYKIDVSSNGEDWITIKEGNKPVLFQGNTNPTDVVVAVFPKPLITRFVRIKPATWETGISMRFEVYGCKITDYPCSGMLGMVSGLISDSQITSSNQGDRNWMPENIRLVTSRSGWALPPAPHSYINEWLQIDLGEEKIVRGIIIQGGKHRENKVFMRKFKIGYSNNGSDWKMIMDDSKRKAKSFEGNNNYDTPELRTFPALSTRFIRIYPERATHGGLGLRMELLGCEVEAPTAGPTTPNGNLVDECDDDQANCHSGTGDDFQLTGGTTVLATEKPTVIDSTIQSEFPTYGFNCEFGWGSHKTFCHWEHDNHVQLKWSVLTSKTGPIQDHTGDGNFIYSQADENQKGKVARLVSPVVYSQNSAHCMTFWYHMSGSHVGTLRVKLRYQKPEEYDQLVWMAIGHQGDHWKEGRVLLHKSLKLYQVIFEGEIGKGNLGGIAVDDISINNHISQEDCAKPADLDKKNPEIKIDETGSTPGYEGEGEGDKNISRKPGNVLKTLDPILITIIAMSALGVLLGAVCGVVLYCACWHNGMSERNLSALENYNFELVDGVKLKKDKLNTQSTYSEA

Compound | inhibition
Cc1ccccc1/C=C/c1nc2ccccc2c(=O)n1CCc1ccccc1 | 34.1%
CCOC(=O)C1=C(C)NC2=C(C(=O)CCC2)C1c1cn(Cc2ccc(Cl)cc2Cl)nc1-c1ccccc1 (stereo not drawn) | 72.6%
O=[N+]([O-])c1ccc(Nc2nc(NC3CCCCC3)nc(N3CCCC3)n2)cc1 | 25.6%
CC(=NN(Cc1ccccc1)c1ccccc1)c1ccccc1 | 87.9%
COC(=O)N[C@@H]1C[C@H]2[C@@H]3CC[C@H]4C[C@@H](OC)CC[C@]4(C)[C@H]3CC[C@]12C | 57.8%
COc1ccccc1COc1ccc2c(C)c(CC(=O)O)c(=O)oc2c1C | 44.2%
CC(C)NC(=O)c1c(CSc2ccccc2)noc1C(=O)NCc1ccccc1 | 49%
CC1(C)S[C@@H]2[C@H](NC(=O)COc3ccccc3)C(=O)N2C1C(=O)OCc1ccccc1 (stereo partly drawn) | 53.2%
CCOC(=O)C(NC(=O)CC(C)C)(Nc1sc(C)c(CC)c1C#N)C(F)(F)F (stereo not drawn) | -7.38%
COc1ccc(CN2C(=O)c3ccccc3C2=O)cc1C(=O)Nc1ccccc1N1CCOCC1 | 30%
CC(CN1CCOCC1)OC(=O)c1ccc2c(c1)OCCO2 (stereo not drawn) | 19.2%
COCCNC(=O)c1cc(-c2ccccc2)nn1CC1CC(c2cccc([N+](=O)[O-])c2)=NO1 (stereo not drawn) | 14.3%
O=C(CN1C2=NCCN2c2ccccc21)c1ccco1 | 0.0631%
Cc1ccc(OCC(=O)Nc2ccc(C)c(S(=O)(=O)N3CCCCCC3)c2)c([N+](=O)[O-])n1 | 44.6%
Cc1onc(-c2ccc(Cl)cc2Cl)c1-c1csc(COc2ccccc2)n1 | 65.6%
O=C(NCCCN1CCOCC1)c1ccc2c(=O)n(-c3ccc(F)c(Cl)c3)c(=S)[nH]c2c1 | 35.9%
O=C(COc1ccc(S(=O)(=O)N2CCCC2)cc1)Nc1ccc2c(c1)OCCO2 | 34%
Cc1ccccc1-c1cnc(C(O)c2ccc(F)c(F)c2)[nH]1 (stereo not drawn) | 43.1%
COC(=O)c1ccn(C(=O)c2ccc(Cl)cc2)n1 | 39.2%

Compound | inhibition
Cc1cc(C)cc(N(CCC(=O)O)S(=O)(=O)c2ccc3ccccc3c2)c1 | 38.7%
Cc1nc(Nc2ccc(S(N)(=O)=O)cc2)oc1C | 60.3%
CC(C)Oc1ccc(F)cc1-c1cc(C(=O)NCc2ccc(F)cc2)[nH]n1 | 16%
N#Cc1ccc(COC(=O)c2cnc(Cl)c(Cl)c2)cc1 | 36.5%
Cc1cccc(N(CC(=O)NC2CCCC2)C(=O)CS(=O)CC(=O)Nc2ccc3c(c2)OCO3)c1C (stereo not drawn) | 49%
CN(C)/C=C/c1c([N+](=O)[O-])c2ccc(O)cc2n1-c1ccccc1 | 39.4%
COc1ccc(CCNC(=O)c2c(O)c3cccc4c3n(c2=O)CC4)cc1OC | 37.4%
CC(=O)Nc1ccc(Oc2cc(C#N)c(C#N)cc2N2CCOCC2)cc1 | 10.4%
Cn1c(=O)c2c(nc(OCc3cccnc3)n2Cc2ccccc2)n(C)c1=O | 66.1%
CCN(CCCNC(=O)CNC(=O)c1nn(-c2ccc(OC)cc2OC)c(=O)c2ccccc12)c1cccc(C)c1 | 24.3%
Cc1ccccc1Nc1nc(N)nc(COC(=O)CC2CC3CCC2C3)n1 (stereo not drawn) | 3.37%
O=C(Cc1ccccc1Cl)N1CCOCC1 | 25.2%
O=C(Nc1ccc(N2CCOCC2)cc1)c1cc(-n2cnnc2)ccc1Cl | 55%
COc1ccc2c(c1)N(C)/C(=C1/SC(=NCc3ccccc3)N(c3ccccc3)C1=O)S2 | 36.5%
CCn1c(N)c(C(=O)NCc2cccnc2)sc1=S | 100%
C#CCCOC(=O)N1C2=NC(C(=O)OC)=C(C(=O)OC)[C@@H]3N(C)c4ccccc4[C@]23C[C@H]1CO | 74.8%
Cc1ccc(NC(=O)c2ccc3c(c2)S(=O)(=O)c2ccccc2C3=O)cc1S(=O)(=O)N1CCOCC1 | 26.3%
O=c1c2cn[nH]c2nc(SCc2ccccc2F)n1-c1ccc(Br)cc1 | 53.3%
O=C(COC(=O)c1ccccn1)c1ccc([N+](=O)[O-])cc1 | 66.4%
